Results taken from PubChem BioAssay AID651899 (Broad Institute, 2012).
Measured potencies and affinities stand elsewhere. Active and inactive are the calls of the source. The rule behind the calls is not given here.

Assay: cytotoxicity in HEK293 cells, dose response, cytotoxicity control, cell-based, plate reader, cherry-pick (AID 651899);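 note: cells exposed to compound for 48 hours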
Details: series mostly up to 26 µM; activity change, negative = cytotoxicity: at the top concentration

SMILES	activity change, negative = cytotoxicity
Cc1ccccc1-n1c(SCC(=O)N(C)C2CCS(=O)(=O)C2)nc2ccccc2c1=O (stereo unspecified)	10.8% (inactive)
CN1c2ccc(-c3cccc(F)c3)cc2[C@H]2[C@H](CCN2C(=O)c2ccncc2)[C@@H]1CO	14.4% (inactive)
CC(=O)c1ccc(C(=O)N2CCCC(C(=O)c3ccc(Cl)cc3)C2)s1 (stereo unspecified)	-0.878% (inactive)
COc1ccc(C(=O)C2CCCN(C(=O)c3ccc(C(C)=O)s3)C2)c(C)c1 (stereo unspecified)	-17.8% (inactive)
CC(=O)N1CC[C@@H]2[C@@H](CO)N(C)c3ccc(-c4cccc(F)c4)cc3[C@@H]21	-9.59% (inactive)
CN1c2ccc(-c3cccc(C#N)c3)cc2[C@H]2[C@H](CCN2C(=O)CC2CC2)[C@H]1CO	11.3% [at 23.5 µM] (inactive)
O=C(c1cccc(F)c1)N1CC[C@@H]2[C@@H](CO)Nc3ccc(-c4cccc(F)c4)cc3[C@@H]21	4.74% (inactive)
C=CCn1c(SCc2c(C(=O)OC)sc(N)c2C(=O)OC)nnc1-c1ccc(Cl)cc1	2.12% (inactive)
COc1ccc(-c2ccc3c(c2)[C@H]2[C@H](CCN2C(=O)Cc2cccnc2)[C@H](CO)N3C)cc1	-9.23% (inactive)
CCOc1ccc(-n2c(SCC(N)=O)nc3c(c2=O)SCC3)cc1	7.2% (inactive)
O=C(C[C@@H]1C[C@H]2c3cc(NC(=O)c4cccnc4)ccc3O[C@H]2[C@@H](CO)O1)NCc1cc(F)ccc1F	-2.27% [at 23.5 µM] (inactive)
CC(=O)Nc1ccc2nc(-c3cccnc3)[nH]c2c1	-2.08% (inactive)
C[C@H](CO)N1C[C@H](C)[C@@H](CN(C)Cc2ccc3c(c2)OCO3)Oc2ccc(NC(=O)Cn3cnnn3)cc2CC1=O	17% [at 12 µM] (inactive)
COc1cccc(NC(=O)N2C[C@H](O)COC[C@@H]3O[C@@H](CC(=O)N(C)C)CC[C@H]32)c1	18.8% (inactive)
CO[C@H]1CN(C)C(=O)c2ccc(NC(C)=O)cc2OC[C@@H](C)N(C(=O)C2CCCCC2)C[C@H]1C	-6.73% (inactive)
COc1ccccc1-c1cc(C(F)(F)F)nc(S(=O)(=O)CCCC(=O)O)n1	-15.9% (inactive)
O=c1[nH]c(N2CCN(Cc3ccc4c(c3)OCO4)CC2)nc2c1CCCC2	17.7% (inactive)
CC(=O)c1ccc(C(=O)N2CCCC(CCC(=O)N(C)CCc3ccccn3)C2)s1 (stereo unspecified)	26.2% (inactive)

SMILES	activity change, negative = cytotoxicity
O=C(Nc1ccc(NS(=O)(=O)c2ccccc2)cc1)c1cccnc1	-18.6% (inactive)
Cc1nc2c(C(=O)N3CCN(c4ccccn4)CC3)cnn2c(C)c1Cc1cccc(Cl)c1	7.49% (inactive)
COc1cc(-c2n[nH]c(=S)n2C(C)c2ccccc2)cc(OC)c1OC (stereo unspecified)	29.1% (inactive)
COc1ccc(-c2cc(NC=O)c3ncc(-c4cccc(C(=O)N(C)C)c4)n3c2)cn1	7.12% (inactive)
COc1ccc([N+](=O)[O-])cc1C(=O)NC1CCN(Cc2ccccc2)CC1	24% (inactive)
CC(=O)c1c(C)[nH]c(C(=O)Nc2cccnc2)c1C	-21.9% (inactive)
CN1CCCC1CCOC(C)(c1ccccc1)c1ccc(Cl)cc1 (stereo unspecified)	18.1% (inactive)
CC(C)(C)c1cc(C(=O)Nc2cccnc2)cc(C(=O)Nc2cccnc2)c1	-6.15% (inactive)
CC(=O)c1ccc(C(=O)N2CCCC(Nc3ccc(C(C)C)cc3)C2)s1 (stereo unspecified)	8.11% (inactive)
O=C(c1cccc(F)c1)N1CC[C@@H]2[C@H](CO)Nc3ccc(-c4cccc(F)c4)cc3[C@@H]21	17.2% (inactive)
CC(=O)c1ccc(NC(=O)CN2CCN(c3ccccc3)CC2)cc1	-22.7% (inactive)
COc1ccc(-c2nc3cnccn3c2Nc2ccc3c(c2)OCO3)cc1	1.49% (inactive)
COC(=O)C1CCN(C(c2ccc(OC)c(OC)c2)c2sc3nc(C)nn3c2O)CC1 (stereo unspecified)	35.7% (inactive)
Cc1nc(=O)c(-c2ccccc2)c(C)n1-c1ccc(Br)cc1	21.7% (inactive)
CC(=O)N1CC[C@@H]2[C@@H](CO)N(C)c3ccc(-c4ccccc4)cc3[C@@H]21	29.7% (inactive)
COc1ccc(C(=O)Nc2ccc(Cn3ccnc3)cc2)cc1OC	24.3% (inactive)
C[C@@H]1CN([C@H](C)CO)C(=O)c2cc(C#Cc3cccnc3)cnc2O[C@H]1CN(C)S(C)(=O)=O	9.57% (inactive)
CCNC(=O)[C@@H]1[C@@H](CO)[C@@H]2Cn3c(ccc(-c4cccnc4)c3=O)[C@@H]2N1Cc1ccc2c(c1)OCO2	26.9% [at 23.5 µM] (inactive)
